High-throughput results as filed in PubChem BioAssay.
Rpn11 inh = Rpn11 (PSMD14) deubiquitinase inhibitors, primary screen, biochemical, fluorescence polarization, uHTS; 26S proteasome non-ATPase regulatory subunit 14 (Homo sapiens), O00487; calls only at 20 µM; 360,000 compounds, 0.59% hits; human 26S proteasome, Ub4-pepOG fluorescence polarization; 20S core pre-blocked with epoxomicin;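 active = inhibition at 20 µM, scaled to each plate's controls, above about 33%, limit read from the data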
Neddylation inh = inhibitors of cullin neddylation, primary screen, biochemical, TR-FRET, uHTS, NAE and Ubc12; NEDD8-conjugating enzyme Ubc12 (Homo sapiens) + NEDD8-activating enzyme E1 regulatory …; inhibition, % at 25 µM; 360,000 compounds, 0.58% hits; AID 651699, 2012; in the data active = inhibition above about 36%
Target sequence (P61081 whole entry, looked up): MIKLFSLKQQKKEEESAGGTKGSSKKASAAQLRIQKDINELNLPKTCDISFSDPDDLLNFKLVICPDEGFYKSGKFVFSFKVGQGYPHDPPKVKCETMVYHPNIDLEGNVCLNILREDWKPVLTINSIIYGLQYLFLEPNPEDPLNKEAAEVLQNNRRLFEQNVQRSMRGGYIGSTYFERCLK
Target sequence (Q13564 whole entry, looked up): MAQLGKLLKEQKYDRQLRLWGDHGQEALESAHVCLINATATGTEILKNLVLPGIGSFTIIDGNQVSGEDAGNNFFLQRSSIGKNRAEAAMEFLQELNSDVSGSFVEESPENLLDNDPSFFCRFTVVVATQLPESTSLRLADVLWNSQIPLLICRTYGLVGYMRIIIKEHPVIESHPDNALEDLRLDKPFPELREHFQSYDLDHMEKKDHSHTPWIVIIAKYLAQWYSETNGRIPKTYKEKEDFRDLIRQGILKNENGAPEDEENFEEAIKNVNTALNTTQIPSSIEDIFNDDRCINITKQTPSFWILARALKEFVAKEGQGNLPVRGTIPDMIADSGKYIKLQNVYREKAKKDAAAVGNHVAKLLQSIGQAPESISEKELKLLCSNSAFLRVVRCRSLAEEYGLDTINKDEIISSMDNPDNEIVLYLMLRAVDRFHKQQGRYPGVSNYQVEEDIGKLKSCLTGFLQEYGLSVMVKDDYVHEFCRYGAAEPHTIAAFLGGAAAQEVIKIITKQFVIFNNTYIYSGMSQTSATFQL
PKA-R2B activ = activators of PKA-R2B holoenzyme, primary screen, biochemical, fluorescence polarization, Cy5-IP20, human; cAMP-dependent protein kinase catalytic subunit beta (Homo sapiens) + cAMP-dependent …; activation, % at 11.4 µM; PKA-R2B holoenzyme dissociation; R2B truncated from residue 108, S112A mutant; 0% DMSO only, 100% 113 µM cGMP; 340,000 compounds, 0.079% hits;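 active = activation above a cutoff set at the mean over all compounds plus 3 SD, cut at about 18% in these data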;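 note: higher means more holoenzyme dissociation and a rise in polarization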
PKA-R1A act = activators of PKA-R1A holoenzyme, primary screen, biochemical, fluorescence polarization, Cy5-IP20, bovine R1A, mouse PKAc | cAMP-dependent protein kinase type I-alpha regulatory subunit (Bos taurus) + … | PKA-R1A dissociation; scaled: DMSO 0%, 113 µM cGMP 100% | activation, % at 11.4 µM | 340,000 compounds, 0.083% hits;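 active = percent activation above the mean of all tested compounds plus 3 SD, cut at about 19% in these data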;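 note: higher means more PKAc released from R1A so a rise in polarization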
Starred values were filed as active, the others as inactive; i = inactive; · = no result given; + = active, no number; ! = repeats disagree. Hits are enriched below; roughly 1.3% of the tested compounds scored in any of these assays.

SMILES | Rpn11 inh | Neddylation inh | PKA-R2B activ | PKA-R1A act
CCCC1=C/C(=C/c2ccc(-c3ccccc3OC)o2)C(=O)O1 | + | · | 3 | 3
CCOc1ccc(NC(=O)CN(C)C(=O)c2cc(-c3ccc(OC)cc3)nc3ccccc23)cc1OCC | i | 55* | -2 | -13
C[C@H](NC(=O)N1CCn2c1nc1ccccc12)C(=O)NCc1ccccc1 | i | -3 | 5 | 1
CCC(=O)Nc1cc2c(C)cc(=O)oc2cc1C | i | 50* | 6 | 4
Cc1cccc(-c2cc3nc4c(c(N5CCCC(O)C5)n3n2)CCC4)c1 (stereo not drawn) | i | 51* | -11 | -11
COc1ccc(CN2CCN(c3nc4ccccc4s3)CC2)cc1 | i | 6 | -9 | -1
C#CCOCCOCCOCCNc1nc(N2CCN(C(=O)CCCCCCCCCCNC(=O)[C@H](CCCCN)n3cc(CCO)nn3)CC2)nc(N2CCN(C(=O)CCCCCCCCCCNC(=O)[C@@H]([C@H](C)O)n3cc(C)nn3)CC2)n1 | i | -5 | 2 | 1
CN(C)c1ccc(C#Cc2ccc3cc(CCO)oc(=O)c3c2)cc1 | + | -135 | -14 | 5
Cc1ccc(N(C(=O)c2csnn2)C(C(=O)NC2CCCCC2)c2ccccn2)cc1 (stereo not drawn) | i | -4 | 3 | 0
CON(C)C(=O)CC1(CN(Cc2ccccc2)C(=O)OC(C)(C)C)CCCCC1 | i | -20 | -8 | -11
COc1cc(OC)cc(C(=O)OCC(=O)Nc2ccc(N3CCCCC3)cc2)c1 | i | -6 | 6 | -3
N#Cc1ccsc1NC(=O)C1CCN(C(=O)c2ccc(Cl)cc2)CC1 | i | 12 | -8 | -1
CN(C)C(=O)c1ccc(NC(=O)c2cc(-c3ccco3)nc3ccccc23)cc1 | i | 53* | -5 | -4
N/C(=N\N=Cc1ccc2c(c1)OCO2)NN=Cc1ccc2c(c1)OCO2 | i | 41* | -4 | -4
CC(=O)OC[C@H]1O[C@@H](Oc2cc(O)cc3oc(-c4ccc(O)cc4)cc(=O)c23)[C@H](O[C@@H]2O[C@@H](C)[C@H](O)[C@@H](O)[C@H]2O)[C@@H](O)[C@@H]1O | i | 37* | 0 | 0
CCOc1ccc2nc(NCCO)[nH]c2c1 | i | 0 | -7 | -6
C/C=C\C=C/C(=O)Nc1cccc(C2=NOC3(C2)C[C@@H](C(N)=O)N(C(=O)/C=C/C=C\C)C3)c1 (stereo partly drawn) | + | -19 | 7 | 9
O=C(O)COc1ccc(/C=N/NC(=O)c2ccc(-c3csc(Nc4ccc(Cl)cc4)n3)cc2)cc1 | + | · | -3 | 0
COc1ccc(C2C(C(=O)Nc3ccccc3OC)=C(C)Nc3ncnn32)cc1 (stereo not drawn) | i | -4 | 0 | -1
CC(C)(C)n1nnnc1C(c1cc2cc3c(cc2[nH]c1=O)OCCO3)N1CCSCC1 (stereo not drawn) | i | 47* | -4 | -3
Cc1nc2ccc(NC(=O)c3cc(S(=O)(=O)N(C)c4ccccc4)ccc3Cl)cc2s1 | i | 10 | 2 | 7
CCOc1ccc2oc(C(=O)NCc3ccccc3CN3CCCC3)c(C)c2c1 | i | 52* | 6 | -2
COc1cc(C(=O)OCC(=O)N2CCOCC2)c([N+](=O)[O-])cc1OC | i | -15 | -5 | -8
Cc1ccc(S(=O)(=O)Nc2c(NC3CCCCC3)c3ccccc3oc2=O)cc1C | i | 41* | -5 | 0
O=c1[nH]c2cc3c(cc2cc1CN(CCO)S(=O)(=O)c1ccccc1)OCCO3 | i | 37* | -1 | -6
SMILES | Rpn11 inh | Neddylation inh | PKA-R2B activ | PKA-R1A act
COC(=O)c1sc(-c2ccc(C(C)(C)C)cc2)cc1NC(=O)CSCC(=O)O | i | 40* | 3 | 2
O=C(NCCC1=CCCCC1)c1coc(=O)c(Br)c1 | i | -76 | 8 | -9
NC(=S)N/N=C/c1coc2cc(Br)ccc2c1=O | + | 2 | 4 | -7
S=c1[nH]nc(-c2cc(-c3ccccc3)n[nH]2)n1/N=C/C(Br)=C/c1ccccc1 | i | 54* | · | ·
CCCN1CCN(C(c2cc3cc(OCC)ccc3[nH]c2=O)c2nnnn2C2CCCCC2)CC1 (stereo not drawn) | i | 45* | -2 | -5
CC(C)NC(=O)NC(=O)CN1c2cccc3cccc(c23)S1(=O)=O | i | 35 | 0 | -1
COc1ccc(NC(=O)CC(C)=O)c(OC)c1 | i | -12 | -2 | 9
Cc1cc(/C=C2\C(=N)N3N=C(c4ccco4)SC3=NC2=O)c(C)n1Cc1ccccc1 | i | 40* | 6 | -10
Cc1ccc(CCNC(=O)CS(=O)Cc2nc(-c3cccs3)oc2C)cc1 (stereo not drawn) | i | -1 | -4 | 3
C=CCC1NS(=O)(=O)O[C@H](CCCC)[C@@H]1O (stereo partly drawn) | i | -13 | 2 | 8
COc1ccc(OC)c(NC(=O)Nc2ccc(O)c3ccccc23)c1 | i | 40* | -11 | -16
Oc1c(Br)cc(Br)cc1C=Nc1cccc2ncccc12 | i | 55* | -6 | -12
O=C1CSC(=S)N1/N=C/c1ccc(O)c(O)c1O | · | -9 | 4 | 1
CN(C)c1nc(OCc2ccccc2)c2ncc(=O)[nH]c2n1 | i | 44* | -3 | -2
O=C(COC(=O)C12CC3CC(CC(Br)(C3)C1)C2)Nc1ccc2[nH]c(=O)[nH]c2c1 | i | -4 | -9 | -11
COc1ccc(/C=N/NC(=O)c2cc3c(OC)ccc(OC)c3[nH]2)cc1O | i | 41* | 9 | -4
C[C@H](O)[C@@H]1C(=O)N2CCc3c([nH]c4ccccc34)[C@@H]2C[C@@H]1N(C)S(=O)(=O)c1ccccc1 | i | · | 0 | 5
O=C(O)Cn1c(=O)c(-c2ccccc2)nc2ccccc21 | i | 55* | 2 | 8
CC(OC(=O)Cc1c[nH]c2ccccc12)C(=O)Nc1ccc(S(N)(=O)=O)cc1 (stereo not drawn) | i | 14 | -5 | -5
Cc1c(C(=O)Nc2ccc(OC(F)(F)F)cc2)sc2nc3n(c(=O)c12)CCC3 | i | -41 | 12 | -4
COc1ccc(S(=O)(=O)N(C)C)cc1NC(=O)COC(=O)Cn1cnc2ccccc2c1=O | i | 7 | -2 | -1
